Shown is part of a subset that was picked to be rich in hits.
KDM5B inh: inhibitors of human KDM5B histone demethylase; KDM5B demethylase, FDH-coupled NADH fluorescence (FDH is formaldehyde dehydrogenase); Q9UGL1; Potency, µM (highest dose often 57.7 µM), hits mostly inhibitors; 220,000 tested, 2.6% active; active means well fitted inhibition curve with a large enough effect; further: 0% is about no effect; nearly all actives have a fitted effect of over 70% in size
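KDM5BΔAP (200 nM final) in 50 mM HEPES pH 7.5, 0.01% Tween-20 was preincubated 10 min at RT with compound over a concentration range. Substrate mix (H3K4me3 12.5 µM, α-KG 25 µM, Fe²⁺, ascorbate, NAD⁺, FDH) was added, and NADH fluorescence change over 30 min gave dose-response curves.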
Active calls of the source: *; i = inactive. Potency means the concentration at half of the fitted maximal effect.

SMILES | KDM5B inh
O=c1cccc2n1CC1CC2CN(S(=O)(=O)c2cc(Cl)ccc2Cl)C1 (centres undefined) | i
CNc1ccc(OC2CCNCC2)nc1 | 28µM*
COCC(=O)N1[C@H]2CC[C@@H]1c1cnc(-c3ccccc3)nc1C2 | i
CC(C)(C)c1ccc(-c2cn(C[C@H]3CC4CCN3C[C@@H]4C(=O)NC3CCCCC3)nn2)cc1 (some centres undefined) | i
Ic1ccc(CN2CCNCC2)cc1 | i
Cc1ccc(CNCCc2ccccc2)s1 | i
Cc1ccccc1-c1ccc2n(c1=O)C[C@H]1C[C@@H]2CN(C(=O)Nc2ccc(Cl)cc2)C1 | 32µM*
O=C(O)C1=NOC2CN(CC3CCCCC3)CC12 (centres undefined) | i
CN1CCN(C(=O)Cc2ccccc2)CC1 | i
O=C(NCc1ccc(F)cc1)[C@H]1CN2CC[C@H]1C[C@@H]2Cn1cc(C2(O)CCCC2)nn1 | i
COc1cc2c(cc1OCc1ccccc1)NC(=O)C21CCN(c2ccnc(C)n2)CC1 | i
ClCCN1CCOCC1 | i
O=C(Nc1ccc2n(c1=O)C[C@H]1C[C@@H]2CN(Cc2ccc(F)cc2)C1)c1cccs1 | 32µM*
O=C(NCc1ccccc1)[C@H]1CN2CCC1C[C@@H]2Cn1cc(-c2ccccc2)nn1 (some centres undefined) | i
O=C(Cc1c[nH]c2ccccc12)N1CCN(Cc2ccccc2)CC1 | i
Cc1nc(-c2ccco2)cc([C@H]2CN3CC[C@H]2C[C@@H]3CNCC2CCCCC2)n1 | i
Cc1nc(-c2ccco2)cc([C@H]2CN3CC[C@H]2C[C@@H]3CNC(=O)Cc2cccs2)n1 | 18µM*
COc1ccc(-c2cc([C@H]3CN4CC[C@H]3C[C@@H]4CNC(=O)COc3ccccc3)n(C)n2)cc1 | i
FC(F)(F)CN1C2CCC1CN(c1ncnc3sc(Cl)nc13)C2 | i
COc1cc2c(cc1CCc1ccccc1)N(C(=O)COc1ccccc1)CC21CCN(C(C)=O)CC1 | i
CC(C)C(=O)N1[C@H]2CC[C@@H]1c1cnc(-c3ccc(F)cc3)nc1C2 | i
c1cnc2c(c1)NC1(CCCNC1)C(=NC1CCCC1)N2 (centres undefined) | 25µM*
CC(C(N)=O)N1CCC2(CC1)C(=O)N(C)c1ccccc12 (centres undefined) | i
O=C(Nc1ccc(=O)n2c1[C@@H]1C[C@@H](CN(C(=O)NC3CCCCC3)C1)C2)c1ccco1 | i
O=Cc1cccc2ccccc12 | i
SMILES | KDM5B inh
COCCC(=O)Nc1ccc2n(c1=O)C[C@H]1C[C@@H]2CN(CCCc2ccccc2)C1 | 32µM*
COc1ccc(CCNCc2ccccc2C)cc1 | i
COc1ccc(NC(=O)N2[C@H]3CC[C@@H]2c2cnc(-c4ccc(F)cc4)nc2C3)c(OC)c1 | i
CN1CC[C@H]2CN(c3cc(NCCO)ncn3)C[C@@]2(C(=O)O)C1 | i
CCCn1c(C)cnc1CCNC(=O)c1nn(C)c2ccccc12 | 25µM*
CC(=O)c1ccc(NC(=O)NC[C@H]2C[C@@H]3CCN2C[C@@H]3CN2CCN(C)CC2)cc1 | i
COc1ccc(OC)c(S(=O)(=O)NC[C@H]2C[C@@H]3CCN2C[C@@H]3c2cc(-c3ccco3)nc(C)n2)c1 | i
CCN(CC)C[C@H]1CN2CC[C@H]1C[C@@H]2CNC(=O)Nc1cccc(SC)c1 | i
COc1cc2c(cc1OCc1ccccc1)N(C(=O)C1CCC(C)CC1)CC21CCN(C)CC1 (centres undefined) | i
O=C(NCc1ccc(F)cc1)[C@H]1CN2CCC1C[C@@H]2Cn1cc(-c2ccccn2)nn1 (some centres undefined) | i
O=C1CO[C@H]2CN(Cc3ccccn3)C[C@H]2N1 | i
COCCNC(=O)Cn1cc(C(=O)c2ccccc2)c2ccccc21 | i
CCCNC(=O)OC[C@H]1C[C@@H]2CCN1C[C@@H]2c1cc(-c2ccccc2OC)nn1C | i
Cc1nc(-c2ccc(F)cc2)cc([C@H]2CN3CC[C@H]2C[C@@H]3CNC(=O)C2CC2)n1 | i
O=C1CO[C@H]2CN(CC3CC3)C[C@H]2N1Cc1ccccn1 | i
O=C([C@H]1CN2CC[C@H]1C[C@@H]2Cn1cc(CO)nn1)N1CCCC1 | i
COc1ccc(CC(=O)N2[C@H]3CC[C@@H]2c2cnc(-c4ccc(F)cc4)nc2C3)cc1OC | i
Cc1ccc(C(=O)N2CCC3(CC2)c2nccn2-c2ccccc2CN3C)c(C)c1 | i
COc1ccccc1-c1cc([C@H]2CN3CC[C@H]2C[C@@H]3CNC(=O)COc2ccccc2)n(C)n1 | i
CN1CCCC12Cc1ccccc1CN(C(=O)Cc1cccc(Cl)c1)C2 (centres undefined) | i
CCCNC(=O)NC(=O)COC(=O)c1cn(C)c2ccccc12 | i
O=[S+]1([O-])NC2(CCN(Cc3ccncc3)C2)COc2ccncc21 (centres undefined) | 40µM*
